Screens from PubChem BioAssay.
The sample as a whole holds a higher share of hits than the screen did.
p53ts 32C tox = p53ts cell cytotoxicity, permissive temperature; H1299-p53A138V at 32C, ATP luminescence viability, 24 h; Potency, µM (top dose mostly 46.1 µM), for inactives: at the highest dose activity change, negative = cytotoxicity, actives largely listed as cytotoxic; AID 924; actives 0.93% (n = 130,000);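 note: potency is the fitted concentration of half-maximal effect; 0% = DMSO and -100% = full killing by reference compound; nearly all actives have a fitted effect of over 55% in size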
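Viability by ATPlite luminescence after 24 h compound treatment (up to 46 uM) at the permissive 32C. Cells are H1299 carrying p53 A138V. Scale runs from DMSO basal to 100 uM tamoxifen as full kill; AC50 from Hill fits.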
p53ts 39C kill = kills p53ts cells at the nonpermissive temperature; H1299-p53A138V viability at 39C, ATP luminescence, 24 h; Potency, µM (titrated, usually from 46.1 µM), inactives show top-dose activity change, negative = cell killing, usual class: cytotoxic; actives 1.5% (n = 130,000); AID 902; note: potency is the fitted concentration of half-maximal effect; % is set by controls: 0 for no effect and ±100 for the full control effect; nearly all actives have a fitted effect of over 55% in size
FLuc inh = blocks Photinus pyralis firefly luciferase activity; P08659; purified firefly luciferase, luminescence, 8 min; Potency, µM (series often up to 57.1 µM), for inactives: at the highest dose activity change, negative = inhibition, actives largely listed as inhibitors; actives 2.2% (n = 72,000); note: potency is the fitted concentration of half-maximal effect; % is set by controls: 0 for no effect and ±100 for the full control effect; nearly all actives have a fitted effect of over 40% in size
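Firefly luciferase (PKLight detection mix) with 10 uM ATP in pH 7.2 imidazole buffer (KCl, MgCl2, Tween 20, BSA). Compounds tested across a concentration series (qHTS). Luminescence read after 8 min at ambient temperature.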
IMPase cell inh = membrane-permeable compound that blocks inositol monophosphatase; P97697; CHO-M1 cells, IP1 accumulation, HTRF TR-FRET ratio; inhibition (IP1 accumulation), % at 46.1 µM; 120,000 tested, under 10 active; active = well fitted curve in the direction sought with a large enough effect in the signal ratio, not every such curve was filed as active; inconclusive = small, poorly fitted or top-dose-only effect, or a change in a side signal; inactive = no such curve, though single readings can be large or run the other way; the % refers to the signal ratio;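 note: cells stimulated with carbachol in lithium chloride buffer; plate controls were DMSO basal wells for no effect and reference inhibitor wells for full effect; higher means more IMPase inhibition seen as more IP1 and lower FRET ratio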
Target sequence (P97697 whole entry, looked up): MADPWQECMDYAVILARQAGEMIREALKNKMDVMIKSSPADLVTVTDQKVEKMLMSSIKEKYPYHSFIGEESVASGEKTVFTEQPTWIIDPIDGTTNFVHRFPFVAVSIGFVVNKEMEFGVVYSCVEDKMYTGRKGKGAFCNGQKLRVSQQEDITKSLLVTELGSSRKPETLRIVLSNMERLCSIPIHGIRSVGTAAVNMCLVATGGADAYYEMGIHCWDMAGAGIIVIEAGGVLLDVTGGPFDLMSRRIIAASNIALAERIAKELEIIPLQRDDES
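Measured: the HTRF emission ratio (665/620 nm) plus the 620 nm donor channel, each fitted to the Hill equation to give AC50. Cells were CHO-M1 given compounds up to 46 uM and a 30 min carbachol stimulation at 37C.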
Hsp90 Hop PPI = changes Hsp90-Hop TPR2A binding signal, up or down. Potency, µM (series often up to 57 µM), without a hit: top-dose activity change, negative = inhibition. actives 0.44% (n = 71,000). AlphaScreen TPR2A-His6 binding biotin-Hsp90 C-terminal peptide; active = well fitted curve in either direction with a large enough effect; inconclusive = small, poorly fitted or top-dose-only effect, or another doubt; note: potency is the fitted concentration of half-maximal effect; % is set by controls: 0 for no effect and ±100 for the full control effect
IkB signaling = inhibitors of IkB signaling in ABC-DLBCL cells. ABC-DLBCL IkBa-CBG/CBR dual luciferase ratio, 4 h; response scale: scaled: untreated 0%, proteasome inhibitor 100%. Potency, µM (titrated, usually from 57.1 µM), for the others: at the top dose IkBa stabilization activation. actives 0.04% (n = 110,000). AID 445; active = well fitted curve in the direction sought with a large enough effect in the signal ratio, not every such curve was filed as active; inconclusive = small, poorly fitted or top-dose-only effect, or a change in a side signal; the % refers to the signal ratio;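 note: potency is the fitted concentration of half-maximal effect; the direction sought is a rising ratio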
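Curves were fitted separately to fusion (green), unfused (red) and ratio luminescence, then classed by r2, magnitude and activity. Cells: OCI-Ly3, 4 h compound plus doxycycline at 37C; 10 uM MG-132 defined full response.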
The depositor's hits bear a star; [ ] = remark or other dose. Unless noted, calls come from the whole dose curve; as a rule, active = well fitted curve in the direction sought with a large enough effect; inconclusive = small, poorly fitted or top-dose-only effect, or another doubt; inactive = no such curve, though single readings can be large; an effect the other way counts as inactive or inconclusive.

Screening CC1(C)CC(=O)c2cc(-c3nc(-c4ccc(Cl)cc4)cs3)c(=O)n(-c3cccc(F)c3)c2C1 returned p53ts 32C tox 8.6%, p53ts 39C kill 13.5% and IkB signaling 1.9%.
For O=C(CSc1nc2c([nH]c3ccccc32)c(=O)n1-c1ccccc1)N1CCCC1 the results were p53ts 32C tox 2.0%, p53ts 39C kill -3.1% and IkB signaling -0.6%.
For CCOc1ccc(C(=O)Nc2onc3c2CCCC3)cc1 the results were p53ts 32C tox 6.31µM*, p53ts 39C kill 15.8µM* and IkB signaling 2.9%.
Screening O=C(O)CCC(=O)c1ccc2c(c1)OCCO2 returned p53ts 32C tox -1.5%, p53ts 39C kill 0.8%, FLuc inh -6.2%, IMPase cell inh -3.6, Hsp90 Hop PPI 1.5% and IkB signaling 1.9%.
CC(C)S(=O)(=O)c1oc(-c2cccs2)nc1S(=O)(=O)c1ccc(F)cc1 was read as p53ts 32C tox inconclusive, p53ts 39C kill 3.16µM* and IkB signaling inconclusive.
`COc1cccc(NC(=O)COc2ccccc2C(N)=O)c1` gave p53ts 32C tox 15.8µM*, p53ts 39C kill 10µM*, FLuc inh 7.94µM*, IMPase cell inh -7.8, Hsp90 Hop PPI 0.9% and IkB signaling inconclusive.
Screening Cn1cc(C(=O)NCc2ccc(Cl)cc2)c(=O)c2cc(S(=O)(=O)N3CCCCCC3)ccc21 returned p53ts 32C tox -11.1%, p53ts 39C kill -14.0% and IkB signaling inconclusive.
`COc1ccc(-c2cn3ccccc3n2)cc1OC` gave p53ts 32C tox 3.16µM*, p53ts 39C kill 5.01µM*, FLuc inh 3.16µM*, IMPase cell inh -2.3, Hsp90 Hop PPI -3.3% and IkB signaling 1.9%.
`CC(O)/C=C/c1ccc2ccccc2n1` (stereo not given) gave p53ts 32C tox 25.1µM*, p53ts 39C kill inconclusive, FLuc inh -15.0%, IMPase cell inh 0.2, Hsp90 Hop PPI -1.0% and IkB signaling 3.1%.
CC(C)(C)n1ncc2c(=O)n(CC(=O)NCc3ccc(F)cc3)cnc21 was read as p53ts 32C tox inconclusive, p53ts 39C kill inconclusive, FLuc inh 20µM*, IMPase cell inh -11.2, Hsp90 Hop PPI 2.1% and IkB signaling 2.4%.
Screening Cc1nc2ccccc2n1CCc1nc2c3ccccc3nc(SCc3ccc(C#N)cc3)n2n1 returned p53ts 32C tox 7.7%, p53ts 39C kill 27.8% and IkB signaling -2.6%.
For COc1cc(/C=N/NC(=O)c2cc(-c3ccccc3)n[nH]2)cc(OC)c1OC the results were p53ts 32C tox -5.8% and p53ts 39C kill -7.3%.
CCSc1nc2ccccc2n1S(=O)(=O)c1ccccc1 was read as p53ts 32C tox 1.0%, p53ts 39C kill -5.0%, FLuc inh -3.6%, IMPase cell inh -4.7, Hsp90 Hop PPI -3.3% and IkB signaling 3.3%.
COc1ccc2c(c1OC)C(Cc1ccccc1)N1CCc3cc4c(cc3C1C2)OCO4 (stereo not given) was read as p53ts 32C tox 23.1%, p53ts 39C kill 7.3% and IMPase cell inh 10.6.
Cc1cccc2c1-c1sc(C(=O)NCCCN3CCN(c4ccccc4F)CC3)cc1CO2 was read as p53ts 32C tox -3.7%, p53ts 39C kill 15.8µM* and IkB signaling inconclusive.
Screening CSc1oc(-c2ccc(F)cc2)nc1S(=O)(=O)c1ccccc1 returned p53ts 32C tox -0.8%, p53ts 39C kill -1.6%, FLuc inh -1.4%, IMPase cell inh 9.3, Hsp90 Hop PPI 2.7% and IkB signaling 0.8%.
Screening COc1cccc(NC(CNS(=O)(=O)c2ccc(Cl)cc2)c2ccccc2)c1 (stereo not given) returned p53ts 32C tox inconclusive, p53ts 39C kill 12.6µM* and IkB signaling 0.1%.
`Nc1ccc2oc(-c3ccccc3Cl)nc2c1` gave p53ts 39C kill inconclusive, FLuc inh 3.16µM* and IMPase cell inh -10.6.
For CCOc1ccc(-c2nnc(-c3ccccc3)o2)cc1 the results were p53ts 32C tox inconclusive, p53ts 39C kill -12.2% and IMPase cell inh 22.1.
`CCSc1ncc(Cl)c(C(=O)Nc2ccc(S(=O)(=O)N(C)c3ccccc3)cc2)n1` gave p53ts 32C tox 6.4%, p53ts 39C kill -13.4% and IkB signaling -0.7%.
Cc1ccc(C)c(NC(=O)CSc2nnc3[nH]c(=O)cc(-c4ccccc4)n23)c1 was read as p53ts 32C tox inconclusive, p53ts 39C kill 1.26µM* and IkB signaling inconclusive.
For O=C(Nc1ccc(N2CCOCC2)cc1)c1cnsn1 the results were p53ts 32C tox 3.98µM*, p53ts 39C kill 5.01µM*, FLuc inh 3.98µM*, IMPase cell inh 5.2, Hsp90 Hop PPI -3.7% and IkB signaling inconclusive.
Cc1ccc(OCCCn2c(CCNC(=O)C3CCCCC3)nc3ccccc32)c(C)c1 was read as p53ts 32C tox 3.7%, p53ts 39C kill inconclusive and IkB signaling inconclusive.
`O=C(Nc1ccc(OC(F)(F)F)cc1)c1cc2ccccn2n1` gave p53ts 32C tox inconclusive, p53ts 39C kill inconclusive and IkB signaling -4.3%.
For C[C@@H]1CN(CCCn2c3ccccc3c3ccccc32)C[C@H](C)N1 the results were p53ts 32C tox 16.5%, p53ts 39C kill 25.1µM*, FLuc inh 0.1%, IMPase cell inh 3.5, Hsp90 Hop PPI -4.6% and IkB signaling inconclusive.
For CCCCC#Cc1nc(N)c2ncn([C@@H]3O[C@@H](C(=O)NCC)[C@H](O)[C@@H]3O)c2n1 the results were p53ts 32C tox 8.6%, p53ts 39C kill -16.8%, FLuc inh 2.7%, IMPase cell inh -3.3, Hsp90 Hop PPI -9.4% and IkB signaling inconclusive.
Screening NC(=NCc1ccc(Cl)c(Cl)c1)NC(=O)c1nc(Cl)c(N)nc1N returned p53ts 32C tox 12.6µM*, p53ts 39C kill 12.6µM*, FLuc inh -4.5%, IMPase cell inh 5.3, Hsp90 Hop PPI -3.7% and IkB signaling -16.1%.
For CS(=O)(=O)c1ccc(/C=N\NC(N)=S)cc1 the results were p53ts 32C tox -3.5%[9.22 µM], p53ts 39C kill 12.0%[9.22 µM], FLuc inh -0.1%[11.4 µM], Hsp90 Hop PPI 0.4%[11 µM] and IkB signaling -1.3%[11.4 µM].
Cc1cc(NC(=O)C2CCN(S(=O)(=O)c3cccc4nsnc34)CC2)ccc1Br was read as p53ts 32C tox -5.1%, p53ts 39C kill 14.1% and IkB signaling inconclusive.
For Cc1cc(C(=O)COc2cccc(-n3cnnn3)c2)c(C)n1-c1ccccc1 the results were p53ts 32C tox -20.0%, p53ts 39C kill inconclusive, FLuc inh 12.6µM*, IMPase cell inh -2.6, Hsp90 Hop PPI -4.7% and IkB signaling inconclusive.
